The values that follow come from PubChem BioAssay (NCI).

The panel holds about 83,000 compounds, 20% with a hit somewhere; the sample as a whole holds those more often.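 Interpretation: 100, growth as untreated; towards 0, rising growth inhibition; 0, no net growth; 0 to -100, cell death. Compounds scoring below 10 were considered active.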 The source made the active and inactive calls.

This assay deals with KM12 colon. The assay can be described thus: NCI-60 one-dose screen, 48 h (100 = growth as untreated, 0 = no growth, -100 = all killed). Particulars: 10 µM unless noted.
As to `Fc1cc2c(cc1Cl)N(c1ncnc3ccc(-c4ccc5n[nH]nc5c4)cc13)CC2`, the growth is 97.7% (inactive).
For `COc1ccc(-c2noc(C(=O)O)c2-c2cc(OC)c(OC)c(OC)c2)cc1`, the growth was 27.9% (inactive).
For the molecule `C=C1C(=O)O[C@H]2[C@H]1CC/C(Cn1cc(-c3ccccc3)nn1)=C\CC[C@@]1(C)O[C@@H]21`, the growth is 56% (inactive).
For `O=C(NCCCl)Nc1ncccc1OCc1ccccc1` the value was 108% (inactive); for `COc1ccc(/C=N/C2=C(C#N)C(c3ccccc3)c3ccc4ccccc4c3O2)cc1` (stereo not given), 17.5% (inactive); for `CCOC(=O)c1cc(C)n(-c2ccc(C(=O)O)cc2)c1C`, 95.3% (inactive).
For `COc1cc(NS(=O)(=O)c2ccc(-c3cnc(C4CC4)o3)cc2)ccc1F` the value was 20.7% (inactive).
As for `CC(=O)N1N=C(c2ccc(Nc3nc(Nc4ccccc4)nc(Nc4ccccc4)n3)cc2)CC1c1cccc([N+](=O)[O-])c1` (stereo not given), the figure is 129% (inactive).
Take `COc1cc(C2c3cc(OC(C)=O)c(OC)cc3CC3C(=O)OCC32)ccc1OC(C)=O` (stereo not given): the growth was 117% (inactive).
For `O=c1c2cccc3c(N4CCCC4)ccc(c32)c2nc3ccccc3n12` the value was 87.9% (inactive); for `CCC(C)(C)C(=O)O[C@H]1C[C@@H](C)C=C2C=C[C@H](C)[C@H](CC[C@@H]3CC(SCCN)CC(=O)O3)[C@H]21` (stereo not given in full), 88.2% (inactive).
On to `CCN(C)S(=O)(=O)Nc1cccc(Nc2ncnc3cc(NC(=O)CCl)ccc23)c1Cl`, for which the growth is 1.71% (active).
For `CC(=O)Oc1ccc(C)cc1C` the value was 103% (inactive); for `O=C1NC2(Nc3ccccc31)C(=O)Nc1c(Cl)cc(Cl)cc12` (stereo not given), 100% (inactive).
As for `O=C(Nc1ccc(Oc2cccc(Cl)c2)c(Cl)c1)c1cnccn1`, the figure is 20.7% (inactive); as for `Cc1ccc2c(n1)C(=O)C(Br)=C(CC(C)C)C2=O`, 99.3% (inactive); as for `Cc1[nH]c(C(=O)Nc2ccc(C(=O)N3CCN(c4cc5c(cc4F)c(=O)c(C(=O)O)cn5C4CC4)CC3)cc2OC(C)C)c(Cl)c1Cl`, 80.4% (inactive).
As for `COC1=CC(c2ccc[nH]2)=N/C1=C\c1[nH]c(C)c(CC(=O)OCc2ccccc2)c1CCC(=O)OCc1ccccc1`, the figure is -38.9% (active); as for `C=C1C(=O)O[C@H]2[C@H]1CC/C(COC(=O)/C=C\C(=O)NCc1ccc(Cn3c(=O)sn(CCI)c3=O)cc1)=C\CC[C@@]1(C)O[C@@H]21`, 97.4% (inactive).
For the molecule `CCOC(=O)c1c(C(=O)c2cn(C)c3ccc(Br)cc23)c(-c2cn(C)c3ccc(Br)cc23)n(NC(=O)OC(C)(C)C)c1C`, the growth is 89.4% [100 µM] (inactive).
As for `O=C1/C(=C/c2ccccc2O)CC/C1=C\c1ccccc1O`, the figure is 75.7% (inactive).
Turning to `CCOc1ccccc1Cn1ccnc1CCc1c(Cl)c(O)cc(O)c1C(=O)OC`, the growth was 98.4% (inactive).
In the case of `CCCNc1nc2ccccc2c2c1S(=O)(=O)c1ccc(Cl)cc1C2=O`, the growth was 17.1% (inactive).
Consider `COC1=CC(c2ccc[nH]2)=N/C1=C\c1[nH]c(C)c(C(=O)OC(C)C)c1C`, for which the growth was -66.3% (active).
As for `COc1ccc(C2=C(Nc3ccc(C(=O)Nc4ccccc4)cc3)C(=O)N(C)C2=O)cc1`, the growth is 91.6% (inactive).
As for `CCCCCOC(=O)c1c(C)[nH]c(/C=C2\N=C(c3ccc[nH]3)C=C2OC)c1C`, the figure is -13.6% (active); as for `O=C(Nc1ccc(OS(=O)(=O)c2ccc(F)cc2)cc1)C1CCCCCC1`, 70.3% (inactive).
As for `COc1ccc(Nc2nnc(-c3ccc(OC)c(OC)c3)o2)cc1`, the growth is 85.1% (inactive).
Consider `CS(=O)(=O)Nc1cc(-c2ccc3ncnc(Nc4ccc5c(cnn5Cc5cccc(F)c5)c4)c3c2)cnc1Cl`, for which the growth was 13.9% (inactive).
As for `O=C(CN1CCCCC1)Nc1nc(-c2cc3ccccc3oc2=O)cs1`, the figure is 99.9% (inactive).
Take `Cc1ccc(Nc2cc(N)nc(N)n2)cc1Cl`: the growth is 93% (inactive).
With `CC/C(=C(/c1ccc(Cl)cc1)c1ccc(OCCN(C)C)cc1)c1ccc(Cl)cc1`, the growth was 56.6% (inactive).
As for `O=c1c2ccccc2n2cnc3ccc(Cl)c1c32`, the figure is 84.3% (inactive).
`N#CSc1c[nH]c2cccc(/C=C/C(=O)/C=C(/C=C/c3cccc4[nH]cc(SC#N)c34)OB(F)F)c12`: the growth was 11.7% (inactive).
For `Cc1cc(C)c2c(c1)N(C)c1ncnc(-n3cnc4cc(C)ccc43)c1CC2C` (stereo not given) the value was 22.7% (inactive); for `N=C(N)c1ccc(-c2ccc(-c3ccccc3)o2)cc1`, -80.3% (active); for `COC(=O)c1c(C)nc(C)c2c1C(=O)C(Br)=C(NCc1ccccc1)C2=O`, 37.1% (inactive).
In the case of `COc1ccc(/C=C(\C#N)n2nnc3cc(Cl)ccc32)cc1`, the growth was 5.89% (active).
For the molecule `COc1cc2c(c(OC)c1OC)CCC(c1cccc(C(=O)Nc3cccc(Cl)c3)c1)O2` (stereo not given), the growth was 96.3% (inactive).
For `COc1ccc(Nc2ncc(Br)c(NCCCNC(=O)C3CCCC3)n2)cc1`, the growth was 23% (inactive).
